Experimental data published in PMC4336329 (PLoS ONE, 2015).
About 14,000 (4.5%) of roughly 310,000 compounds showed an effect of 50% or more. The effect is printed as a negative number. The sample as a whole holds a higher share of strong results than the screen did.

These compounds were tested against human ether-à-go-go-related gene (hERG) potassium channel (human, UniProt Q12809) (assay: primary screen, population patch clamp on CHO cells stably expressing hERG; higher = less effect of the substance).
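Note: peak tail current of the secondary pulse compared with the same well before compound.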

Chain of human ether-à-go-go-related gene (hERG) potassium channel (Q12809 whole entry, looked up): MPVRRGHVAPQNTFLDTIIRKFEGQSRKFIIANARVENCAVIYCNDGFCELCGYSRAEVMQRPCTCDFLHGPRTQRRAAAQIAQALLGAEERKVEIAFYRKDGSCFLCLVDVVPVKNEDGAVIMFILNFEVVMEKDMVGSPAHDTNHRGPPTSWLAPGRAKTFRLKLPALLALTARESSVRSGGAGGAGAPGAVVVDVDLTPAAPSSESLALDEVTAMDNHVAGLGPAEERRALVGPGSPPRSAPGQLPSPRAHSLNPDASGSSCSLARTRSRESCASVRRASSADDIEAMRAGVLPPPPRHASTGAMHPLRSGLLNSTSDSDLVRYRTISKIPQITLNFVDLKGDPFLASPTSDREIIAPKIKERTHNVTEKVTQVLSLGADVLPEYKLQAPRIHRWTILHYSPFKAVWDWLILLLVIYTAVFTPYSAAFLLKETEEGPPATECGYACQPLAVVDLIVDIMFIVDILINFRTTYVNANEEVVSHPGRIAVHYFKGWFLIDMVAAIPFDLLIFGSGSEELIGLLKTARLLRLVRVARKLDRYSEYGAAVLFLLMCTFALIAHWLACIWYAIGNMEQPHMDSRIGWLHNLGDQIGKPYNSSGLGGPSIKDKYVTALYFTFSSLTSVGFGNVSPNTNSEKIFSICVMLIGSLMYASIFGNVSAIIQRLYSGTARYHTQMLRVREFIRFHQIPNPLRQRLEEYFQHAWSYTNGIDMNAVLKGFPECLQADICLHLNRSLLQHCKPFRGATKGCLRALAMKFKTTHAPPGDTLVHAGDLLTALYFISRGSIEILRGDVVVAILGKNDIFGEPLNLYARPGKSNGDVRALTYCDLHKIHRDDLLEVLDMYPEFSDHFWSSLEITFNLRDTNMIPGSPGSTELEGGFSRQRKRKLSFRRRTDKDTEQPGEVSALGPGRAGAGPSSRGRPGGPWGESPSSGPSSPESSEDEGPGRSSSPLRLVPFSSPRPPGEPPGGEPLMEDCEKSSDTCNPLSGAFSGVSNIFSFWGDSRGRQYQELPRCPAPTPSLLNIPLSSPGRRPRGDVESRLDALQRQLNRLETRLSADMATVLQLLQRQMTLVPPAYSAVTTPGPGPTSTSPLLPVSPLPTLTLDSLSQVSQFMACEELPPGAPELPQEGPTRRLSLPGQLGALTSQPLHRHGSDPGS

Compound | hERG current change (%, negative = inhibition) at 10uM
CC(=O)c1cccc(CN2CCN(Cc3ccc(F)cc3)C(CCO)C2)c1 (stereo not drawn) | -32.9%
C[N+]1(CC(O)COc2ccccc2)CCN(C(=O)c2ccc([N+](=O)[O-])cc2)CC1.[I-] (stereo not drawn) | -9.95%
O=C(Cc1ccc(F)cc1)Nc1c(C(=O)N2CCN(c3ncccn3)CC2)oc2ccccc12 | -56%
Cc1ccc(S(=O)(=O)N2CCN(c3nc(CN4CCCC4)nc4sc(C)c(C)c34)CC2)cc1 | -77.7%
Cc1ccc(N2CCOCC2)c2c1C(=O)c1ccccc1C2=O | -19.1%
COc1ccc(OC)c(CN2CCC(C(=O)N3CCN(c4ccccc4F)CC3)CC2)c1.O=C(O)C(=O)O | -65.3%
CC(C)c1ccc(S(=O)(=O)N2CCN(C(=O)C3CCN(C(=O)c4ccc(F)cc4)CC3)CC2)cc1 | -53.7%
CC(=O)N1Cc2cc(N)ccc2Oc2ccccc21 | 9.9%
CN1CCC(=NOc2ccc([N+](=O)[O-])cc2)CC1 | -74.8%
CC(OC(=O)c1cccc(-n2cnnn2)c1)C(=O)Nc1cccc(Cl)c1 (stereo not drawn) | -2.88%
CCOC(=O)c1oc2cccc(O)c2c1CN1CCOCC1.Cl | -17.1%
Cc1ccc(C)c(S(=O)(=O)C(C#N)c2nc3ccccc3nc2N2CC(C)OC(C)C2)c1 (stereo not drawn) | 4.01%
O=C(Nc1ccc(Cl)cn1)c1ccc(Br)c(S(=O)(=O)N2CCCCC2)c1 | 18.7%
Cc1ccc(CN(C(=O)c2cccs2)C2CCS(=O)(=O)C2)cc1 (stereo not drawn) | -46.5%
O=C(C1CC1)N1CCN(Cc2ccccc2)CC1 | -32.1%
OC(CN1CCN(Cc2ccccc2)CC1)c1ccc(Br)cc1 (stereo not drawn) | -67.9%
CC1(C)Cc2c(cnn2-c2cccc(F)c2)C(NC(=O)Cn2cccn2)C1 (stereo not drawn) | -11.5%
O=C(CN1CCN(Cc2ccc(Cl)cc2)C1=O)NCCN1CCCC1 | 1.66%
Cc1ccc(C(=O)CSc2nc3ccccc3c(=O)n2N)o1 | -1.95%
Cn1c2ccccc2c(=O)c2c(=O)n(C3CCCCC3)c(-c3cccs3)nc21 | -66.1%
Cn1nc(-c2ccccc2)c(-c2nc(-c3ccc(Cl)cc3)no2)c1Cl | 6.65%
Cn1c(SCC(=O)c2ccccc2)nnc1-c1ccco1 | -39.5%
COc1ccc(NC(=O)CN2CCCCCC2)cc1OC | 3.79%
CCCS(=O)(=O)Nc1cccc(-c2cn3c(n2)SCC3)c1 | -14.1%
Cc1ccc(C(=O)N(C)Cc2ccccc2)cc1S(=O)(=O)N1CCOCC1 | -12.8%
Cc1nc2c(C#N)cnn2c2c1CCN(Cc1ccccc1)N2C | -58%
CCCn1c(C)cc(C(=O)CSc2nc3nc(C)cc(C)n3n2)c1C | 6.97%

Compound | hERG current change (%, negative = inhibition) at 10uM
Nn1c(SCC(=O)Nc2ccc3c(c2)OCO3)nnc1C1CC1 | 7.91%
O=C(CSc1nc2c(c(=O)n1-c1ccc(Cl)cc1)SCC2)NCC1CCCO1 (stereo not drawn) | -34.5%
NC(=S)NNc1ccc(Cl)c(Cl)c1 | 16.3%
O=C(COC(=O)c1ccc(F)cc1F)NC1CC1 | 23%
CN1CCC(OC(=O)c2ccc(Br)cc2)CC1.Cl | -41.9%
Br.COc1ccc(/C=N/N(C)C2=NCCN2)c(OC)c1OC | 5.63%
CCCN(CC(=O)Nc1ccc(Cl)cc1Cl)C(=O)/C=C/c1cccc([N+](=O)[O-])c1 | -15.6%
CCOC(=O)CN(C(=O)CNC(=O)c1ccco1)C(C(=O)NC1CCCCC1)c1cccnc1 (stereo not drawn) | 12.2%
Cc1ccc2nc(C(O)C(O)c3nc4ccc(C)cc4[nH]3)[nH]c2c1 (stereo not drawn) | -6.37%
CN1CCc2ccc(NC(=O)c3ccc(C(F)(F)F)cc3)cc2C1 | -53.8%
O=C(c1ccc(S(=O)(=O)N2CCCCCC2)cc1)N1CCN(Cc2ccccc2)CC1 | -19.5%
COc1cccc(C(=O)C2CCCN(C(=O)c3ccccc3Cl)C2)c1 (stereo not drawn) | 5.15%
COc1ccc(/C(O)=C/C(=O)C(=O)Nc2c(C)n(C)n(-c3ccccc3)c2=O)cc1 | 8.01%
Cc1ccccc1S(=O)(=O)N(CC(O)CN1C(=O)NC(C)(C)C1=O)c1ccccc1 (stereo not drawn) | 1.47%
O=C(C1CCCN(Cc2ccccc2F)C1)N1CCc2ccccc2C1.O=C(O)C(=O)O (stereo not drawn) | -22.6%
CCOc1ccc(Nc2nc(NCCN3CCOCC3)nc(OC)n2)cc1 | -63.8%
COc1ccc(-c2[nH]c3ccccc3c2SCCNC(=O)c2cc3ccccc3oc2=O)cc1 | -0.175%
O=C(CN(Cc1ccccc1)C(=O)c1csnn1)NCc1ccc2c(c1)OCO2 | -23.4%
CCCSc1nc2sc3c(c2c(=O)n1CC)CC(C)(C)OC3 | 3.41%
CCCc1nc(N2CCN(S(=O)(=O)c3ccc(Cl)cc3)CC2)c2c(C)c(C)sc2n1 | -17.1%
Cc1cc(N2CCN(c3ccc(F)cc3)CC2)nc(-c2ccccc2)n1 | -13.7%
CC(=O)Nc1ccc(NC(=O)C2CCCN(c3ncccn3)C2)cc1 (stereo not drawn) | 2.63%
CCn1nc(C(=O)OCC(=O)NC(C)C)c2ccccc2c1=O | 8.88%
C=CCn1c(SCC(=O)O)nnc1-c1cccc(Cl)c1 | 4.71%
O=c1c(-c2nnc(SCc3ccc(Cl)cc3Cl)o2)cccn1Cc1ccccc1 | -62.5%
Cc1cccc(C)c1NC(=O)CN(C)CC(=O)Nc1sc2c(c1C(N)=O)CCC2 | -33.9%
COC(=O)[C@H](C)NC(=O)Nc1cc(OC)ccc1OC | -8.76%
